Experimental data taken from PubChem BioAssay (Tox21).
Where “and” joins values, the source holds several entries; their conditions need not be identical. Equal entries are not always repeated. Results filed as inconclusive are left out. Entries that show only a call come without a potency. Calls of active or inactive are those of the source. Calls come from the whole dose curve.

Each compound was assayed against 5-hydroxytryptamine receptor 2A (Homo sapiens) (UniProt P28223) (assay: 5-hydroxytryptamine receptor 2A (HTR2A) small molecule antagonists, cell-based qHTS assay (AID 1963586; note: nearly all actives have a fitted effect of over 45% in size)). Settings: HTR2A-CHO cells, DOI-induced calcium flux, fluorescence; series mostly up to 61.5 µM.
In short: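 Antagonist-mode intracellular calcium assay: DOI (4 nM) added after 5 min compound pre-incubation at room temperature to dye-loaded HTR2A-CHO cells. Fluorescence followed for 3 min, sampled every second.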
Potency is the fitted concentration of half-maximal effect.

Sequence of 5-hydroxytryptamine receptor 2A (Homo sapiens) (P28223 whole entry, looked up): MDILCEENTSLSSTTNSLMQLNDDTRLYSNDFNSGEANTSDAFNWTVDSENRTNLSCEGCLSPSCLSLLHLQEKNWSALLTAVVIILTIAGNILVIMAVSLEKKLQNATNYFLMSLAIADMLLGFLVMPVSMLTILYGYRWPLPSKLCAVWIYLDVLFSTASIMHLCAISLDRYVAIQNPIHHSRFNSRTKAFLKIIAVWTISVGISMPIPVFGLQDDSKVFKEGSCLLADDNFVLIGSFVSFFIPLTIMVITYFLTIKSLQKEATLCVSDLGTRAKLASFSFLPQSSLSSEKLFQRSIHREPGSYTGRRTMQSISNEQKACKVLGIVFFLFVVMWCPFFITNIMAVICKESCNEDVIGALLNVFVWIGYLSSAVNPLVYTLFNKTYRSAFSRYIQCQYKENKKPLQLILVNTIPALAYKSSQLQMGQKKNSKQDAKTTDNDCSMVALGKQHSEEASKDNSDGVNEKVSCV

Row | SMILES | Potency
1 | CCCCCCCCCCCCOCC1CO1 (stereo unspecified) | inactive
2 | CCCCC(CC)COC(C)=O (stereo unspecified) | inactive
3 | NC[C@H](O)c1ccc(O)c(O)c1 | inactive
4 | CC/C=C\C/C=C\C/C=C\CCCCCCCC(=O)O | inactive
5 | OCCNCCO | inactive
6 | CCCCC(CC)COP(=O)(O)OCC(CC)CCCC (stereo unspecified) | inactive
7 | O=C(O)c1ccc(C(=O)O)c(C(=O)O)c1 | inactive
8 | O=C1c2ccccc2CCc2ccccc21 | inactive
9 | CCN(CC)c1ccc(C(=O)c2ccccc2C(=O)O)c(O)c1 | inactive
10 | N[C@@H](Cc1c[nH]c2ccc(O)cc12)C(=O)O | 364 nM (active) and 6.5 µM (active)
11 | O=[N+]([O-])c1ccc2nc[nH]c2c1 | inactive
12 | O=C(O)c1ccccc1C(c1ccc(O)cc1)c1ccc(O)cc1 | inactive
13 | CCCCCCCCCCCCCC[P+](CCCC)(CCCC)CCCC | 14.8 µM (active) and 18.8 µM (active)
14 | CC1COc2ccccc2N1C(=O)C(Cl)Cl (stereo unspecified) | inactive
15 | OC1CCCC1 | inactive
16 | S=C(NC1CCCCC1)NC1CCCCC1 | inactive
17 | CC(C)c1ccc(S(=O)(=O)O)cc1 | inactive
18 | OCC(CO)(CO)CO | inactive
19 | CCCCCCCCCCCC(=O)N(C)CC(=O)O | inactive
20 | O=C1OC2(c3ccccc31)c1cc(Br)c(O)c(Br)c1Oc1c2cc(Br)c(O)c1Br | inactive
21 | NCCNCCNCCNCCN | inactive
